# Data published in publication PMC5540273 (PLoS ONE, 2017).
# Read-outs that look alike come from different tables or passages of the source.
# Experiments:
# Conditions in all cases: n = 1
# [1] = test system: PIM1
# [2] = test system: PIM2
# [3] = test system: PIM3
# [4] = test system: PIP5K1A
# [5] = test system: PIP5K1C
# [6] = test system: PIP5K2B
# [7] = test system: T1, PIP5K2C
# T1 construct: gene PIP4K2C
# [8] = test system: T2, PKAC-alpha
# T2 construct: gene PRKACA
# [9] = test system: T3, PKAC-beta
# T3 construct: gene PRKACB
# [10] = test system: PKMYT1
# [11] = test system: PKN1
# [12] = test system: PKN2
# [13] = test system: PLK1
# [14] = test system: PLK2
# [15] = test system: PLK3
# [16] = test system: PLK4
# [17] = test system: PRKCD
# [18] = test system: PRKCE
# [19] = test system: PRKCH
# [20] = test system: PRKCI
# [21] = concentration: 1 μM, replicates: in singlicate
# 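Also: KINOMEscan kinase panel screen.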
smiles,measurement,setting,value
O=C(Nc1ccccc1)Nc1cccc(Oc2ccc3nccn3n2)c1,%Inh,[1]; [21],0%
same,%Inh,[2]; [21],2%
same,%Inh,[3]; [21],0%
same,%Inh,[4]; [21],9%
same,%Inh,[5]; [21],49%
same,%Inh,[6]; [21],15%
same,%Inh,[7]; [21],48%
same,%Inh,[8]; [21],48%
same,%Inh,[9]; [21],70%
same,%Inh,[10]; [21],0%
same,%Inh,[11]; [21],0%
same,%Inh,[12]; [21],0%
same,%Inh,[13]; [21],33%
same,%Inh,[14]; [21],0%
same,%Inh,[15]; [21],0%
same,%Inh,[16]; [21],0%
same,%Inh,[17]; [21],16%
same,%Inh,[18]; [21],0%
same,%Inh,[19]; [21],0%
same,%Inh,[20]; [21],21%
COc1cc2nccc(Nc3ccc(NC(=O)c4ccc(C)cc4)c(O)c3)c2cc1OC.Cl [GW440132],%Inh,[1]; [21],0%
same,%Inh,[2]; [21],0%
same,%Inh,[3]; [21],0%
same,%Inh,[4]; [21],0%
same,%Inh,[5]; [21],50%
same,%Inh,[6]; [21],0%
same,%Inh,[7]; [21],4%
same,%Inh,[8]; [21],12%
same,%Inh,[9]; [21],0%
same,%Inh,[10]; [21],4%
same,%Inh,[11]; [21],0%
same,%Inh,[12]; [21],0%
same,%Inh,[13]; [21],0%
same,%Inh,[14]; [21],0%
same,%Inh,[15]; [21],0%
same,%Inh,[16]; [21],13%
same,%Inh,[17]; [21],24%
same,%Inh,[18]; [21],0%
same,%Inh,[19]; [21],17%
same,%Inh,[20]; [21],12%
Cl.NC(=O)c1cccc(Nc2nccc(Nc3ccc(Oc4cccc(Cl)c4)c(Cl)c3)n2)c1 [GW659008],%Inh,[1]; [21],15%
same,%Inh,[2]; [21],0%
same,%Inh,[3]; [21],1%
same,%Inh,[4]; [21],15%
same,%Inh,[5]; [21],45%
same,%Inh,[6]; [21],32%
same,%Inh,[7]; [21],60%
same,%Inh,[8]; [21],0%
same,%Inh,[9]; [21],0%
same,%Inh,[10]; [21],0%
same,%Inh,[11]; [21],0%
same,%Inh,[12]; [21],0%
same,%Inh,[13]; [21],5%
same,%Inh,[14]; [21],0%
same,%Inh,[15]; [21],0%
same,%Inh,[16]; [21],0%
same,%Inh,[17]; [21],27%
same,%Inh,[18]; [21],27%
same,%Inh,[19]; [21],10%
same,%Inh,[20]; [21],10%
Cc1csc(-c2nc(Nc3ccncc3)c3ccccc3n2)n1 [GW869640],%Inh,[1]; [21],31%
same,%Inh,[2]; [21],0%
same,%Inh,[3]; [21],17%
same,%Inh,[4]; [21],0%
same,%Inh,[5]; [21],29%
same,%Inh,[6]; [21],2%
same,%Inh,[7]; [21],2%
same,%Inh,[8]; [21],14%
same,%Inh,[9]; [21],44%
same,%Inh,[10]; [21],16%
same,%Inh,[11]; [21],0%
same,%Inh,[12]; [21],23%
same,%Inh,[13]; [21],51%
same,%Inh,[14]; [21],40%
same,%Inh,[15]; [21],31%
same,%Inh,[16]; [21],24%
same,%Inh,[17]; [21],21%
same,%Inh,[18]; [21],37%
same,%Inh,[19]; [21],0%
same,%Inh,[20]; [21],30%
NC(=O)c1nnc2ccccc2c1N,%Inh,[1]; [21],1%
same,%Inh,[2]; [21],0%
same,%Inh,[3]; [21],0%
same,%Inh,[4]; [21],0%
same,%Inh,[5]; [21],38%
same,%Inh,[6]; [21],0%
same,%Inh,[7]; [21],13%
same,%Inh,[8]; [21],13%
same,%Inh,[9]; [21],16%
same,%Inh,[10]; [21],15%
same,%Inh,[11]; [21],1%
same,%Inh,[12]; [21],38%
same,%Inh,[13]; [21],28%
same,%Inh,[14]; [21],8%
same,%Inh,[15]; [21],10%
same,%Inh,[16]; [21],19%
same,%Inh,[17]; [21],0%
same,%Inh,[18]; [21],15%
same,%Inh,[19]; [21],0%
same,%Inh,[20]; [21],28%
Cc1ccc(NC(=O)Nc2cccc(Cl)c2)cc1-c1ccc(C(=O)Nc2ccncc2)cc1 [GSK1398468],%Inh,[1]; [21],15%
same,%Inh,[2]; [21],0%
same,%Inh,[3]; [21],0%
same,%Inh,[4]; [21],0%
same,%Inh,[5]; [21],33%
same,%Inh,[6]; [21],0%
same,%Inh,[7]; [21],28%
same,%Inh,[8]; [21],0%
same,%Inh,[9]; [21],4%
same,%Inh,[10]; [21],0%
same,%Inh,[11]; [21],0%
same,%Inh,[12]; [21],0%
same,%Inh,[13]; [21],0%
same,%Inh,[14]; [21],0%
same,%Inh,[15]; [21],1%
same,%Inh,[16]; [21],0%
same,%Inh,[17]; [21],0%
same,%Inh,[18]; [21],12%
same,%Inh,[19]; [21],5%
same,%Inh,[20]; [21],0%
Cn1ccc2ncnc(Oc3ccc(Nc4nc5ccccc5[nH]4)cc3)c21,%Inh,[1]; [21],0%
same,%Inh,[2]; [21],0%
same,%Inh,[3]; [21],0%
same,%Inh,[4]; [21],0%
same,%Inh,[5]; [21],25%
same,%Inh,[6]; [21],26%
same,%Inh,[7]; [21],16%
same,%Inh,[8]; [21],3%
same,%Inh,[9]; [21],0%
same,%Inh,[10]; [21],18%
same,%Inh,[11]; [21],0%
same,%Inh,[12]; [21],0%
same,%Inh,[13]; [21],0%
same,%Inh,[14]; [21],0%
same,%Inh,[15]; [21],0%
same,%Inh,[16]; [21],62%
same,%Inh,[17]; [21],12%
same,%Inh,[18]; [21],0%
same,%Inh,[19]; [21],13%
same,%Inh,[20]; [21],0%
Cl.O=C(Nc1cccc(-c2nn3ncccc3c2-c2ccnc(Nc3cccnc3)n2)c1)c1c(F)cccc1F [GSK312879],%Inh,[1]; [21],11%
same,%Inh,[2]; [21],0%
same,%Inh,[3]; [21],0%
same,%Inh,[4]; [21],2%
same,%Inh,[5]; [21],11%
same,%Inh,[6]; [21],4%
same,%Inh,[7]; [21],0%
same,%Inh,[8]; [21],14%
same,%Inh,[9]; [21],19%
same,%Inh,[10]; [21],20%
same,%Inh,[11]; [21],45%
same,%Inh,[12]; [21],0%
same,%Inh,[13]; [21],0%
same,%Inh,[14]; [21],0%
same,%Inh,[15]; [21],0%
same,%Inh,[16]; [21],0%
same,%Inh,[17]; [21],0%
same,%Inh,[18]; [21],5%
same,%Inh,[19]; [21],16%
same,%Inh,[20]; [21],0%
Cc1ccc(NC(=O)Nc2cccc(C(F)(F)F)c2)cc1 [GSK955403],%Inh,[1]; 1 µM,5%
same,%Inh,[2]; 1 µM,15%
same,%Inh,[3]; 1 µM,21%
same,%Inh,[4]; 1 µM,0%
same,%Inh,[5]; 1 µM,0%
same,%Inh,[6]; 1 µM,0%
same,%Inh,[7]; 1 µM,0%
same,%Inh,[8]; 1 µM,14%
same,%Inh,[9]; 1 µM,14%
same,%Inh,[10]; 1 µM,0%
same,%Inh,[11]; 1 µM,16%
same,%Inh,[12]; 1 µM,0%
same,%Inh,[13]; 1 µM,0%
same,%Inh,[14]; 1 µM,0%
same,%Inh,[15]; 1 µM,0%
same,%Inh,[16]; 1 µM,9%
same,%Inh,[17]; 1 µM,8%
same,%Inh,[18]; 1 µM,0%
same,%Inh,[19]; 1 µM,0%
same,%Inh,[20]; 1 µM,11%
Cl.Oc1ccc(-c2nc(-c3ccccc3)[nH]c2-c2ccncc2)cc1 [SB-428218],%Inh,[1]; [21],44%
same,%Inh,[2]; [21],0%
same,%Inh,[3]; [21],42%
same,%Inh,[4]; [21],72%
same,%Inh,[5]; [21],49%
same,%Inh,[6]; [21],0%
same,%Inh,[7]; [21],58%
same,%Inh,[8]; [21],0%
same,%Inh,[9]; [21],16%
same,%Inh,[10]; [21],14%
same,%Inh,[11]; [21],0%
same,%Inh,[12]; [21],0%
same,%Inh,[13]; [21],0%
same,%Inh,[14]; [21],0%
same,%Inh,[15]; [21],0%
same,%Inh,[16]; [21],0%
same,%Inh,[17]; [21],0%
same,%Inh,[18]; [21],33%
same,%Inh,[19]; [21],0%
same,%Inh,[20]; [21],12%
COc1cc2ncnc(Nc3ccc4nc(-c5ccccc5)[nH]c4c3)c2cc1OC.Cl [GW282450],%Inh,[1]; [21],0%
same,%Inh,[2]; [21],0%
same,%Inh,[3]; [21],0%
same,%Inh,[4]; [21],6%
same,%Inh,[5]; [21],54%
same,%Inh,[6]; [21],3%
same,%Inh,[7]; [21],11%
same,%Inh,[8]; [21],6%
same,%Inh,[9]; [21],0%
same,%Inh,[10]; [21],10%
same,%Inh,[11]; [21],0%
same,%Inh,[12]; [21],0%
same,%Inh,[13]; [21],9%
same,%Inh,[14]; [21],0%
same,%Inh,[15]; [21],0%
same,%Inh,[16]; [21],94.5%
same,%Inh,[17]; [21],14%
same,%Inh,[18]; [21],17%
same,%Inh,[19]; [21],0%
same,%Inh,[20]; [21],31%
